“And” between values parts separate entries of the source, which are not always exact repeats. Equal values may be shown once. ± gives the standard deviation of the averaged measurements. In all, about 3,800 compounds were measured (“cell shape (eccentricity) Z-score vs DMSO control”: median about 1.1, lowest 2% from about -4.7 on). This is one part of a sample in which the lowest values are shown more often than they occur.
System: human monocyte-derived macrophages (M0)
Experiment: cell shape (eccentricity) Z-score vs DMSO control; higher = more elongated, M2-like morphology
Conditions: 20 µM; 24 h; macrophage state: M0 (M-CSF)
Description: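 Primary human monocyte-derived macrophages (M-CSF differentiated, pooled from 4 donors, 5000 cells/well in 384-well plates) were treated with each compound at 20 uM for 24 h, then fixed and stained with phalloidin/DAPI and imaged on an Opera Phenix (6 fields, about 1000 cells/well). Cell eccentricity was measured with CellProfiler, and a Z-score (t-test) was computed against 4 DMSO control wells in the same row. Negative values mean round (M1-like) cells and positive values mean elongated (M2-like) cells; the paper's hit cutoffs are Z <= -4 (M1) and Z >= 6 (M2). Scale: negative = round, M1-like.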

Compound | cell shape (Z-score)
O=C(O)Cc1nn(Cc2ccc(Br)cc2F)c(=O)c2ccccc12 | -4.79
CC(=O)NC(C(=O)O[C@H]1CCC(C)(C)[C@@H]2CC=C3C(=O)OCC3(O)[C@@]12C)C(C)C (some centres not stated) | 0.522 ± 0.68
Cc1cc(O)c(C=O)c2c1C(=O)Oc1c(C)c(O)c3c(c1O2)C(O)OC3=O (configuration not stated) | 1.11
CCCSc1ccc2[nH]c(NC(=O)OC)nc2c1 | -3.67
CO[C@@H]1CC(OC2CCC3(C)C(CCC45CCC(C6=CC(=O)OC6)C(C)(CCC43)C5=O)C2)O[C@H](C)[C@@H]1O[C@@H]1O[C@H](CO[C@@H]2O[C@H](CO)[C@@H](O)[C@H](O)[C@H]2O)[C@@H](O)[C@H](O)[C@H]1O (some centres not stated) | 1.71
COC1=C(N)C(=O)c2nc(-c3nc(C(=O)O)c(C)c(-c4ccc(OC)c(OC)c4O)c3N)ccc2C1=O | 0.0737
CC1OC(OC2C(O[C@H]3OC[C@](O)(CO)[C@H]3O)COC(O[C@@H]3[C@@H](O)[C@@H](O)[C@H](OC4C(OC(=O)[C@]56CCC(C)(C)CC5C5=CCC7[C@@]8(C)C[C@H](O)[C@H](OC9OC(CO)C(O)C(O)C9O)[C@@](C)(CO)C8[C@H](O)C[C@@]7(C)[C@]5(C)CC6)OCC(O)C4O)O[C@H]3C)C2O)C(O)C(O)C1O (some centres not stated) | -5.84
CC1OC(OC2C(O)C(CO)OC(O[C@H]3CC[C@@]4(C)C(CC[C@]5(C)C4CC=C4C6CC(C)(C)CC[C@]6(C(=O)OC6OCC(OC7OCC(O)C(O)C7O)C(O)C6O)CC[C@]45C)C3(C)C)C2O)C(O)C(OC2OCC(O)(CO)C2O)C1O (some centres not stated) | -0.504
C[C@H](CCC(=O)NCC(=O)O)[C@H]1CCC2C3C(C[C@H](O)[C@@]21C)[C@@]1(C)CC[C@@H](O)CC1C[C@H]3O (some centres not stated) | 1.5
C=C[C@@](C)(O)CCC1C(=C)CCC2[C@@](C)(CO)CCC[C@]12C (some centres not stated) | 4.09
CC(=O)O[C@@H]1CC2C(C)(C)C(=O)C=C[C@]2(C)C2CC[C@@]3(C)[C@H](c4ccoc4)OC(=O)[C@H]4O[C@]43[C@@]21C (some centres not stated) | -4.89
CC(=O)OCC(=O)[C@@]1(O)CCC2C3C[C@H](C)C4=CC(=O)C=CC4(C)C3[C@@H](O)CC21C (some centres not stated) | -2.52
CCCCCCCCCCCCCCCCCCc1ccc(C(=O)C=CC(=O)O)cc1 | 0.47
O=C(CCCN1CCC(O)(c2cccc(C(F)(F)F)c2)CC1)c1ccc(F)cc1 | -0.261
CCN1CCN(c2cc3c(cc2F)c(=O)c(C(=O)O)cn3C2CC2)CC1 | -0.0252
C=C(C(=O)O[C@H]1CC=C(C)C[C@H](O)[C@H]2[C@H](C)C(=O)O[C@@H]2/C=C/1C)[C@@H]1CCC(=C)[C@@H]2C[C@H](O[C@@H]3O[C@H](CO[C@H]4OC[C@](O)(CO)[C@H]4O)[C@@H](O)[C@H](O)[C@H]3O)C(=C)[C@@H]2C1 | -4.65
CNc1cc(NS(=O)(=O)c2ccc(N)cc2)nc(NC)n1 | 3.31
CC(C)=CCC1Cc2c(cc(O)c(C(=O)C(C)C)c2O)OC1(C)C (configuration not stated) | 3.41
COc1cc(C)c(C(=O)O[C@H]2[C@@H](OC(C)=O)[C@H](n3ccc(=O)[nH]c3=O)O[C@@H]2CO)c(OC)c1 | 1.91 ± 0.92
CC1(C)CC[C@]2(C(=O)O[C@@H]3O[C@H](CO)[C@@H](O)[C@H](O)[C@H]3O)CC[C@]3(C)C(=CCC4[C@@]5(C)C[C@@H](O)[C@H](O)[C@@](C)(CO)C5[C@H](O)C[C@]43C)C2C1 (some centres not stated) | 4.82 ± 3.7
CC1(C)CC[C@]2(C(=O)O)CC[C@]3(C)C(=CCC4[C@@]5(C)CC[C@H](O[C@@H]6OC[C@H](O)[C@H](O)[C@H]6O)[C@@](C)(CO)C5CC[C@]43C)C2C1 (some centres not stated) | -2.37

Compound | cell shape (Z-score)
CCCCc1ccc2[nH]c(NC(=O)OC)nc2c1 | -5.71 and -2.34
C#CC1(OCC(O)CN2CCN(c3ccccc3OC)CC2)CCCCC1 (configuration not stated) | -0.311
C=C1C(=O)O[C@@H]2/C=C(\C)CC/C=C(\C)CC[C@@H]12 | -1.08
COC1=CC(=O)CC(C)C12Oc1cc(OC)cc(O)c1C2=O (configuration not stated) | 1.27
COCCCOc1ccnc(CS(=O)c2nc3ccccc3[nH]2)c1C (configuration not stated) | -6.29
O=C(Cc1ccc(O)cc1)OC1[C@@H](O)[C@@H](O)C(OC(=O)Cc2ccc(O)cc2)[C@H](O)[C@@H]1O (some centres not stated) | 2.31
C=C1C(=O)OC2CC3(C)CCC=C(CO)C3CC12 (configuration not stated) | -3.71
COc1cc(O)c(C(=O)c2c(O)cc(C)cc2O)c(C(=O)O)c1 | 1.14 ± 0.29
Cc1cc(=O)oc2c(O)c(O)ccc12 | 1.41
C[C@H]1CN([C@@H](C)CO)S(=O)(=O)c2ccc(C#Cc3ccncc3)cc2O[C@@H]1CN(C)C(=O)Nc1ccc2c(c1)OCO2 | -10.9
O=c1c(OC2OC(CO)C(O)C(O)C2OC2OC(CO)C(O)C(O)C2O)c(-c2ccc(O)cc2)oc2cc(O)cc(O)c12 (configuration not stated) | 0.138 ± 1.7
C[C@H]1CN([C@@H](C)CO)S(=O)(=O)c2ccc(C#Cc3ccccc3F)cc2O[C@H]1CN(C)C(=O)Cc1ccncc1 | 2.68
CCn1cc(C(=O)O)c(=O)c2cc(F)c(N3CCN(C)CC3)cc21 | -1.21
C[C@@H]1CN(CC(=O)Nc2ccc3c(c2)Cc2cccc(-c4cc(=O)cc(N5CCOCC5)o4)c2S3)C[C@H](C)O1 | 4.22
c1ccc(COCCCc2cnc[nH]2)cc1 | 2.2
OCC(O)CN1CCN(c2ccccc2)CC1 (configuration not stated) | 2.29
CCC(C)C(=O)O[C@H]1C[C@H](O)C=C2C=C[C@H](C)[C@H](CC[C@@H](O)C[C@@H](O)CC(=O)O)C21 (some centres not stated) | -0.754
CCCCCCCCc1ccc(CCC(N)(CO)CO)cc1 | -5.98 ± 2.9
C[C@@H]1O[C@@H](O[C@H]2[C@H](OC(=O)[C@]34CCC(C)(C)C[C@H]3C3=CCC5[C@@]6(C)C[C@H](O)[C@H](O[C@@H]7O[C@H](C(=O)O)[C@@H](O)[C@H](O)[C@H]7O)[C@@](C)(CO)C6[C@H](O)C[C@@]5(C)[C@]3(C)C[C@H]4O)O[C@@H](CO)[C@@H]2O)[C@H](O)[C@H](O)[C@H]1O[C@@H]1OC[C@@H](O)[C@H](O[C@H]2OC[C@](O)(CO)[C@H]2O)[C@H]1O (some centres not stated) | -10.1
COc1cc(OC2OC(COC3OCC(O)(CO)C3O)C(O)C(O)C2O)c2c(-c3ccc(O)c(O)c3)cc(=O)oc2c1 (configuration not stated) | -0.273
O=C(Nc1ccccc1)c1cc([N+](=O)[O-])ccc1Cl | -1.03

From the supplement of paper PMC7858590
